PubChem BioAssay (NCI)
About 83,000 compounds went through this panel and 20% of them were active in at least one assay; those are over-represented in the sample as a whole.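 Results are percent growth after 48 hours of single-concentration exposure. 100 means growth as in untreated cells, lower positive values show inhibition; negative values down to -100 show cell death.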 Activity calls are given as the source filed them. How the source made its calls: active means growth percent below 10; inactive means the rest.

system: SN12C renal; test: NCI-60 one-dose screen, 48 h (100 = growth as untreated, 0 = no growth, -100 = all killed); details: 10 µM

| Structure (SMILES) | growth |
| --- | --- |
| CC(=O)OC/C=C(/C)C[P+](c1ccccc1)(c1ccccc1)c1ccccc1 | 51.5% (inactive) |
| CCOC(=O)c1cc(C(=O)c2cc(OC)cc(OC)c2)n2ncc3ccccc3c12 | 39.9% (inactive) |
| C=CCN(CC=C)C(=O)[C@H](CC)[C@@H]1CC[C@@H](C)[C@@H]([C@H](C)[C@@H](O)[C@@H](C)C(=O)[C@H](CC)C2O[C@]3(C=CC(=O)[C@]4(CC[C@@](C)([C@H]5CC[C@](O)(CC)[C@H](C)O5)O4)O3)[C@H](C)C[C@@H]2C)O1 (stereo partly specified) | 19.8% (inactive) |
| Cc1c2c(nn1C(=O)c1nn(-c3ccc(Cl)cc3)cc1O)-c1ccccc1CC2 | 29.2% (inactive) |
| O=C(CCn1cnc2c(cc(-c3ccccc3)n2-c2ccccc2)c1=O)Nc1ccc(F)cc1 | 73.6% (inactive) |
| COc1ccc(-c2onc(N)c2-c2cc(OC)c3c(c2)OCO3)cc1 | 25.9% (inactive) |
| CCCN(CCC)C(=O)[C@H](CC)[C@@H]1CC[C@@H](C)[C@@H]([C@H](C)[C@@H](O)[C@@H](C)C(=O)[C@H](CC)C2O[C@]3(C=C[C@@H](O)[C@]4(CC[C@@](C)([C@H]5CC[C@](O)(CC)[C@H](C)O5)O4)O3)[C@H](C)C[C@@H]2C)O1 (stereo partly specified) | 3.43% (active) |
| CCOC(=O)c1cc(C(=O)c2cc(OC)c(OC)c(OC)c2)n2c1ccc1c3cccnc3ccc12 | 78.7% (inactive) |
| COc1cc(NC(=O)Nc2cnc(Nc3ccc(N4CCOCC4)cc3)nc2Oc2cccc(OC)c2)cc(OC)c1 | 43.3% (inactive) |
| Fc1ccc2[nH]cc(-c3nc(-c4ccsc4)cs3)c2c1 | 92.5% (inactive) |
| IC(I)I | 95.1% (inactive) |
| Cc1ccc(-n2c(C)nn3c(=O)c4c5c(sc4nc23)CN(C)CC5)cc1 | 97.6% (inactive) |
| CN(C)c1ccc(/C=N/NC(=O)c2ccccc2Nc2cccc(C(F)(F)F)c2)cc1 | 87.6% (inactive) |
| N#CC1=C(N)Oc2cc(N)ccc2C1c1cccnc1 (stereo unspecified) | 98.5% (inactive) |
| O=C(CCCCNC(=O)c1nc(-c2ccccc2)n(-c2ccccc2)n1)NO | 77.9% (inactive) |
| COc1ccc(-c2cc(-c3ccc(OC)c(OC)c3)nc(SCCCC(=O)NO)n2)cc1 | 5.59% (active) |

| Structure (SMILES) | growth |
| --- | --- |
| COc1cc(C2CC(c3ccccc3)=NN2C(C)=O)cc(OC)c1OC (stereo unspecified) | 63.5% (inactive) |
| O=C(/C=C/C=C/c1c(C2CC2)nc2ccccc2c1-c1ccc(F)cc1)c1cccs1 | 38.1% (inactive) |
| CC(C)N(CCOc1ccc(-c2nc3sccn3c2-c2ccnc(S(C)(=O)=O)n2)cc1)C(C)C | 87.8% (inactive) |
| O=C(Nc1nc(-c2ccccc2)nc2c1sc(=S)n2-c1ccccc1)C(F)(F)F | 95.3% (inactive) |
| O=C(CSc1nnc(-c2ccc(Cl)cc2)o1)Nc1ccc(C(=O)/C=C/c2ccc(Cl)cc2)cc1 | 95.9% (inactive) |
| C=CCn1c(SCC(=O)Nc2ccc(C(=O)/C=C/c3ccc(OC)cc3)cc2)nnc1-c1ccc(OC)c(OC)c1 | 73.1% (inactive) |
| CN1CCN(CC(=O)Nc2cccc(-n3cc(-c4ccncc4)c(-c4ccc(Cl)c(O)c4)n3)c2)CC1 | 64.9% (inactive) |
| CCc1ccc(C2=NN(c3ccc(S(C)(=O)=O)cc3)C(=O)CC2)cc1 | 31.4% (inactive) |
| Cc1nn(-c2ccc(-c3ccc(OC(F)(F)F)cc3)cc2)c2nc(Cc3ccccc3)nc(N)c12 | 62.8% (inactive) |
| Cn1c2ccccc2c2c3[nH][nH]c(=O)c3c3c4ccccc4[nH]c3c21 | 16.1% (inactive) |
| CC[C@H]1OC(=O)[C@H](C)[C@@H](O[C@H]2C[C@@](C)(OC)[C@@H](O)[C@H](C)O2)[C@H](C)[C@@H](O[C@@H]2O[C@H](C)C[C@H](N(C)C)[C@H]2O)[C@](C)(OC)C/C(C)=C2/O[C@@]1(C)C=C2C | 76.9% (inactive) |
| C=C(C)[C@@H]1CC[C@]2(COCCC#N)CC[C@]3(C)[C@H](CC[C@@H]4[C@@]5(C)Cc6c([nH]c7ccccc67)C(C)(C)[C@@H]5CC[C@]43C)[C@@H]12 | 98.7% (inactive) |
| CC(=O)[C@H]1CC[C@]2(C)[C@@H]1CC[C@@H]1[C@@]3(C)CC(CCC#N)(CCC#N)C(=O)C(C)(C)[C@@H]3CC[C@]12C | 91.8% (inactive) |
| O=C1c2ccccc2C(=O)c2c1ccc(C(Br)Br)c2Cl | -48.5% (active) |
| Clc1ccc(/C=C2\CCCC3C2=Nc2ccccc2NC3c2ccc(Cl)cc2)cc1 (stereo unspecified) | 85.3% (inactive) |
